49 compounds from PubChem BioAssay (NCATS) can be followed below.

Values joined by “and” are separate entries in the source; they are usually repeats but may differ in a detail not shown here. Equal entries are not always repeated. Unmarked numbers belong to inactive results. Inconclusive results are not listed. A call without a number means that no potency is given here. Active and inactive are the calls of the source. Unless noted, the call rests on the fitted dose curve.

Assay [1] is described as follows: qHTS assay to identify small molecules that stimulate interleukin-8 (IL-8) secretion (AID 651758; active means well fitted activation curve with a large enough effect in the signal ratio; the % refers to the signal ratio). In a few lines:
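Secreted IL-8 measured homogeneously by TR-FRET (two labelled anti-IL-8 antibodies, 1-3 h at room temperature) after a 16 h, 37 C compound treatment of THP-1 cells at 2000 cells/well.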

Assay [2] deals with Estrogen receptor (Homo sapiens) (UniProt P03372). Description: qHTS assay for small molecule agonists of estrogen receptor alpha signaling (AID 588514). Further: nearly all actives have a fitted effect of over 70% in size. In a few lines: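 EC50 and efficacy came from Hill fits of beta-lactamase reporter signal (CCF4 dye, 2 h at room temperature) scaled between DMSO and 20 nM 17-beta-estradiol. Agonist mode: HEK293 ER-alpha-UAS-bla cells in charcoal/dextran-stripped serum medium, 18 h compound exposure at 37 C.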
In general terms: In qHTS, concentration-response curves come from the screen itself.

The target in assay [3] is Androgen receptor (Homo sapiens) (UniProt P10275). The assay can be described thus: qHTS assay for small molecule agonists of androgen receptor signaling (AID 588515; active means well fitted curve in the direction sought with a large enough effect in the signal ratio, with a control signal flat; the % refers to the signal ratio). The settings on record: AR-UAS-bla HEK293, beta-lactamase ratio, agonist 16 h; stronger effect = higher value. An outline of the steps: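 Stimulation of an AR-responsive β-lactamase reporter in GripTite HEK293 cells was measured after 16 h compound exposure at 37 °C, via CCF4 fluorescence after 2 h RT. EC50 from Hill fits, normalized to R1881 at 30 nM.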

For assay [4], the target named is Bile acid receptor (Homo sapiens) (UniProt Q96RI1). Description: qHTS assay for small molecule antagonists of farnesoid X receptor signaling (AID 588526). An outline of the steps: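 Beta-lactamase reporter antagonist mode: HEK293T FXR-UAS-bla cells, titrated compound, CDCA stimulation, 16 h 37 C, CCF4 dye 2 h RT. Data normalized to CDCA 50 uM and DMSO; Hill-fit IC50.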

Assay [5] concerns the target Androgen receptor (Homo sapiens) (UniProt P10275). The assay can be described thus: qHTS assay for small molecule antagonists of androgen receptor signaling (AID 588516; active means well fitted curve in the direction sought with a large enough effect in the signal ratio, with a control signal flat, not every such curve was filed as active; the % refers to the signal ratio). In a few lines:
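Antagonist-mode qHTS: inhibition of R1881 (10 nM)-driven beta-lactamase expression in GripTite HEK 293 cells is measured after 16 h; values are Hill-derived IC50s normalized between R1881 and DMSO wells.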

Assay [6] deals with Cytochrome P450 3A4 (Homo sapiens) (UniProt P08684). The assay can be described thus: qHTS Assay for Activators of Cytochrome P450 3A4 (AID 885; active means well fitted curve in the direction sought with a large enough effect; an effect the other way counts as inactive or inconclusive; further: nearly all actives have a fitted effect of over 65% in size). An outline of the steps: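 Activators are scored by enhanced luminescence from CYP3A4 conversion of luciferin-PPXE (25uM, equal to KM) to luciferin, after 60 min at RT with an NADPH-regenerating system.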
Assay [7] is described as follows: Confirmation and Secondary Assay for Modulators of Hemoglobin Beta Chain Splicing at IVS2 654 locus (AID 910; active means well fitted curve in the direction sought with a large enough effect; an effect the other way counts as inactive or inconclusive;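 further: HeLa cells stably carrying EGFP split by mutant beta-globin IVS2-654 intron; per-well total GFP intensity by laser scanning cytometry after 2-day treatment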). An outline of the steps: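 Readout: per-well total peak green fluorescence (488 nm ex, 500–520 nm em) from objects 5–250 µm, reflecting correct splicing of an EGFP-654 reporter. Compounds were applied for 2 days at 37 °C to overnight-plated HeLa EGFP-654 cells; controls were DMSO and 500 nM IVS2-654 PNA.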

Assay [8] can be described thus: Confirmation and Secondary Assay for Modulators of Hemoglobin Beta Chain Splicing at IVS2 705 locus (AID 930; active means well fitted curve in the direction sought with a large enough effect; an effect the other way counts as inactive or inconclusive;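 further: HeLa cells stably expressing the EGFP-705 splicing reporter; series mostly up to about 46 µM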). An outline of the steps: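 Assay measures total GFP intensity per well in HeLa EGFP-705 cells after 2 days with compound; mis-splicing normally truncates EGFP, so fluorescence indicates corrected splicing.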
Assay [9] has as its target Ubiquitin carboxyl-terminal hydrolase 1 (Homo sapiens) (UniProt O94782). The assay can be described thus: Inhibitors of USP1/UAF1: Pilot qHTS (AID 504865; active means well fitted curve in the direction sought with a large enough effect; an effect the other way counts as inactive or inconclusive;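 further: rhodamine fluorescence freed from ubiquitin-rhodamine substrate followed over time; top concentration of the series differs between compounds; nearly all actives have a fitted effect of over 35% in size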). In a few lines:
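Kinetic fluorescence assay: 1nM USP1/UAF1, 15 min compound preincubation, then 150nM Ub-Rho; 480/540 nm.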

Sequence of Bile acid receptor (Homo sapiens) (Q96RI1 whole entry, looked up): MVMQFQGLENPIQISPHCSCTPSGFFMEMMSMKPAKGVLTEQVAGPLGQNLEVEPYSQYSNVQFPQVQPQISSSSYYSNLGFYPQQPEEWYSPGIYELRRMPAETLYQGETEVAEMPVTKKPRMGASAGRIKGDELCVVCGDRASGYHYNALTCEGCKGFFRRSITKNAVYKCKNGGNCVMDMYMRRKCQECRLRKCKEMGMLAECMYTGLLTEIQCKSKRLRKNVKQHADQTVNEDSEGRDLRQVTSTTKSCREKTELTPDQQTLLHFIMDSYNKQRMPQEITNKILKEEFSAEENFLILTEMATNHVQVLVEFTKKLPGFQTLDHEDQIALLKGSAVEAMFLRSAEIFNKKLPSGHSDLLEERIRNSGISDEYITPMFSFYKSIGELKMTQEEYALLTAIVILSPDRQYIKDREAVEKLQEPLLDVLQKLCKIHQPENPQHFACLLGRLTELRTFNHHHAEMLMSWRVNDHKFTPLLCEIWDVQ
Sequence of Cytochrome P450 3A4 (Homo sapiens) (P08684 whole entry, looked up): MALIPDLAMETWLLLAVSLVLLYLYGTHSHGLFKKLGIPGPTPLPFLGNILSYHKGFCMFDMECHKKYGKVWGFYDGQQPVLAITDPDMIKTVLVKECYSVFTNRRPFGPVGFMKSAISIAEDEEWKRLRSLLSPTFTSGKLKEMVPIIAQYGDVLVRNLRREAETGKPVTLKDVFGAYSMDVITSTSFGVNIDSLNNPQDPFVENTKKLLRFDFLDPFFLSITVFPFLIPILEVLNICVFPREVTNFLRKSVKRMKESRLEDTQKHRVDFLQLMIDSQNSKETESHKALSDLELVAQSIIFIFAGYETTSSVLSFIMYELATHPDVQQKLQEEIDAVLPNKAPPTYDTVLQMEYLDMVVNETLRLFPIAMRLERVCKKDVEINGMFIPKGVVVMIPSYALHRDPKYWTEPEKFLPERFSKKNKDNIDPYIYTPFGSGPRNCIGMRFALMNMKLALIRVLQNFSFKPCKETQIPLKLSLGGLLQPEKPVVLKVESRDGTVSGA
Sequence of Androgen receptor (Homo sapiens) (P10275 whole entry, looked up): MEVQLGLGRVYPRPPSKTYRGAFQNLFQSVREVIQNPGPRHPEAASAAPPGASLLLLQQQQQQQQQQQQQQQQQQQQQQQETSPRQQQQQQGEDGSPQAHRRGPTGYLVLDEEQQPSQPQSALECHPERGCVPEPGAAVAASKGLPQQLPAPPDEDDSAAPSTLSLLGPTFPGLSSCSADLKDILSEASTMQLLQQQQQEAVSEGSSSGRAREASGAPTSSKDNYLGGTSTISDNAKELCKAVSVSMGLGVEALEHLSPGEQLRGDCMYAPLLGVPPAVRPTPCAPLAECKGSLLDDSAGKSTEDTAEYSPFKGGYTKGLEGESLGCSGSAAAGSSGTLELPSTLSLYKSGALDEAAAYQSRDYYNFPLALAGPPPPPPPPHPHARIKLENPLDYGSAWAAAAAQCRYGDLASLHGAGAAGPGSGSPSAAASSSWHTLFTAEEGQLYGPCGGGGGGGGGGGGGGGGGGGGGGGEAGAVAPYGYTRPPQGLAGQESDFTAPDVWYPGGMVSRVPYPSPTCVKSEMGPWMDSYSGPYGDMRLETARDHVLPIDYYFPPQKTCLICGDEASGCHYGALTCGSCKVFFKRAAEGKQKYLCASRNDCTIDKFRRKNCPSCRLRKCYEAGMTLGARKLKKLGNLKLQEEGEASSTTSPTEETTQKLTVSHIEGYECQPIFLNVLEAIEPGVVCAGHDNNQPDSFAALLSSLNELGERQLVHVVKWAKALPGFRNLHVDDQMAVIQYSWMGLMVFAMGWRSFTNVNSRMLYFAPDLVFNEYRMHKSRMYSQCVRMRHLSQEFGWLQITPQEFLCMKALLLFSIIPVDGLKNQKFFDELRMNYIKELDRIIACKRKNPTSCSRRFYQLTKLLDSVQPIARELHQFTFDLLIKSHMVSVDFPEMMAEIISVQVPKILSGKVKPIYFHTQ
Sequence of Estrogen receptor (Homo sapiens) (P03372 whole entry, looked up): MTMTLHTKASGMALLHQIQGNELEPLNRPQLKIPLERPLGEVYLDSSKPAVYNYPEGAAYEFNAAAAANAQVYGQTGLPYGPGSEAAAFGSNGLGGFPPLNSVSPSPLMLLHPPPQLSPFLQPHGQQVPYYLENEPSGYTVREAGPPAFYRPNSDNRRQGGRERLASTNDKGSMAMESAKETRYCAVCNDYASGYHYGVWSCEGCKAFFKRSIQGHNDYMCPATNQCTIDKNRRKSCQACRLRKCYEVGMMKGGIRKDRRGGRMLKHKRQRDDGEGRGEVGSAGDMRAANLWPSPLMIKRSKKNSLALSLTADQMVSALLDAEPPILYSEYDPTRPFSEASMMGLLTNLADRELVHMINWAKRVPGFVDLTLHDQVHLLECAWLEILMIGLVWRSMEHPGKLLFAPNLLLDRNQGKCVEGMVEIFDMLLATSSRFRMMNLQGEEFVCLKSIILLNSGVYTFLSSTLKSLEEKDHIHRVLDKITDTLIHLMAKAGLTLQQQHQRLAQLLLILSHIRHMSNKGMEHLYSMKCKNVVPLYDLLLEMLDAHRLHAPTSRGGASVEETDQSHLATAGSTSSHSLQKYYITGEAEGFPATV
Sequence of Ubiquitin carboxyl-terminal hydrolase 1 (Homo sapiens) (O94782 whole entry, looked up): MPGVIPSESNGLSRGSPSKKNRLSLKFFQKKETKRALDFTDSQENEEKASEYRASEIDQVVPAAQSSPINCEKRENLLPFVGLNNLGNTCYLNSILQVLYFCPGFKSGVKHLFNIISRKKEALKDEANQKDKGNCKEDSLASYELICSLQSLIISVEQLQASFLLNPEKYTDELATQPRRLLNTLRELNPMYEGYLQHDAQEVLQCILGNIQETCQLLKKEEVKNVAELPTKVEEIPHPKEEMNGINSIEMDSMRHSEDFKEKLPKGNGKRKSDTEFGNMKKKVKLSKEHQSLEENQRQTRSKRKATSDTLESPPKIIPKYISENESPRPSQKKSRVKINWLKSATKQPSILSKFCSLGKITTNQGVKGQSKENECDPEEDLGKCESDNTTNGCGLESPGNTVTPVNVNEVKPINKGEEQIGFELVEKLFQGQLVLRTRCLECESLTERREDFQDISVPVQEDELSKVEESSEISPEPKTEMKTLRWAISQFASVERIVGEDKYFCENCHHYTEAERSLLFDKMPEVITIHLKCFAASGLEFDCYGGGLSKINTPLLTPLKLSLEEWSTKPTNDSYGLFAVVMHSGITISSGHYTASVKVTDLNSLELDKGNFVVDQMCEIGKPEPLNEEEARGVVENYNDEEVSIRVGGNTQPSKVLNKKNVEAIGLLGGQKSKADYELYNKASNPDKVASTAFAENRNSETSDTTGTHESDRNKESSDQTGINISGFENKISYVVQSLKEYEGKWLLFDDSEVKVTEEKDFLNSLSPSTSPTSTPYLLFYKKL

In the case of `O=C(O)CBr`, the Potency entry in [1] is “inactive”.

As to `CCCCC#N`, the Potency entry in assay [2] was “inactive”.

With `COC(=O)Nc1nc2ccccc2[nH]1`, the activation in assay [3] is 10.4% and 9.09%.

As to `O=C(O)C(Cl)Br` (stereo unspecified), in assay [4], the compound was called inactive.

As to `N#CC(O)c1ccccc1` (stereo unspecified), the compound was classed as inactive in [4]. The Potency entry in assay [1] is “inactive”.

Take `Cc1ccc(N)cc1N`: the Potency entry in assay [2] is “inactive”. Also, the call in [4] was inactive.

`ClC(Cl)(Cl)C(Cl)(Cl)Cl`: the Potency entry in assay [2] and in assay [1] was “inactive” throughout.

Consider `BrCC(Br)C1CCC(Br)C(Br)C1` (stereo unspecified), for which the activation in assay [3] is 1.31%. Moreover, the outcome in [5] was inactive.

For `C=CCBr`, in assay [2], the Potency entry is “inactive”. In assay [4], the compound was called inactive.

On to `ClCCOCOCCCl`, for which the compound was called inactive in assay [4].

In the case of `CC(C)(OOC(C)(C)c1ccccc1)c1ccccc1`, in assay [3], the activation was 9.96%. Further, the outcome in assay [5] and in assay [4] was inactive.

As for `C=CC=O`, the Potency result in assay [1] was “inactive”.

Turning to `OCCBr`, the Potency entry in [2] was “inactive”. Besides, the outcome in assay [4] was inactive.

For `Nc1ccc2ccccc2c1`, the Potency entry in assay [6], in assay [2] and in assay [1] was “inactive” throughout.

With `Cl/C=C/CCl`, the Potency result in [1] was “inactive”.

Consider `CCCCCc1cc(O)cc(O)c1`, for which the Potency result in assay [6] and in [1] was “inactive” each time. In addition, the call in [4] was inactive.

`C/C=C/CC#N`: the Potency result in [2] and in assay [1] was “inactive” throughout. The outcome in assay [4] was inactive.

Turning to `Clc1cccc(Cl)c1Cl`, the Potency entry in assay [1] is “inactive”.

With `CC(C)(Cl)[N+](=O)[O-]`, the call in assay [4] was inactive.

Regarding `CC(C)(C)c1ccccc1O`, the Potency result in assay [1] was “inactive”.

Consider `CSSC`, for which the Potency entry in [1] is “inactive”.

As to `O=C(O)c1cc(Cl)ccc1Cl`, the outcome in assay [4] was inactive.

For the compound `ClC=CCl`, the Potency entry in [2] is “inactive”.

For `C=CCCC#N`, the Potency result in [2] is “inactive”. Also, the compound was classed as inactive in assay [4].

`CCSC(=O)N1CCCCCC1`: the Potency result in [2] is “inactive”.

On to `N#C/C(N)=C(/N)C#N`, for which the Potency result in assay [2] was “inactive”.

As to `BrC(Br)Br`, the compound was classed as inactive in assay [4].

In the case of `CC(C)OS(C)(=O)=O`, the Potency entry in [2] and in assay [1] was “inactive” throughout. In assay [4], the result was inactive.

Regarding `CCCCOC(C)=O`, the compound was classed as inactive in [4].

As to `ClC(Cl)Br`, the Potency result in [2] is “inactive”.

For the compound `CCN(N=O)C(N)=O`, in [2], the Potency result was “inactive”. Further, the compound was classed as inactive in assay [4].

Consider `CCCCCCCCCCCOC(=O)c1ccccc1C(=O)OCCCCCCCCCCC`, for which the Potency result in assay [2] was “inactive”.

For the compound `O=C(O)C(Br)Br`, in [2], the Potency entry was “inactive”. The call in assay [4] was inactive.

As to `Cc1ccc(N=C=O)cc1N=C=O`, in assay [6], the Potency entry was “inactive”.

In the case of `Oc1cc(Cl)ccc1Cl`, the Potency result in assay [6] and in [1] was “inactive” in each case.

As to `O=[N+]([O-])/C=C/c1ccccc1`, in assay [4], the result was inactive.

`C(CCOCC1CO1)COCC1CO1` (stereo unspecified): in assay [2], the Potency entry is “inactive”. For the same compound, the call in [4] was inactive.

As for `Cc1cc(C)cc(OP(=O)(Oc2cc(C)cc(C)c2)Oc2cc(C)cc(C)c2)c1`, the Potency result in [6] was “inactive”.

Turning to `O=C(O)C(Br)CBr` (stereo unspecified), the Potency result in assay [2] was “inactive”.

Turning to `Brc1ccc(Oc2ccc(Br)cc2Br)c(Br)c1`, in [2], the Potency entry is “inactive”.

For the compound `CC(=O)CCC(C)=O`, the Potency entry in assay [2] was “inactive”.

With `Cc1ccc2c(c1N)C(=O)c1ccccc1C2=O`, the Potency entry in [6] is “inactive”. The compound was called inactive in assay [4].

On to `CC(C)(COCC1CO1)COCC1CO1` (stereo unspecified), for which the Potency entry in assay [2] and in [1] was “inactive” each time. For the same compound, the result in assay [4] was inactive.

Turning to `COc1c(C(C)(C)C)cc([N+](=O)[O-])c(C)c1[N+](=O)[O-]`, the Potency result in [1] was “inactive”.

With `CN(C)c1ccc(N(C)C)cc1`, the result in assay [4] was inactive.

`Nc1c(Br)cc([N+](=O)[O-])cc1[N+](=O)[O-]`: the Potency entry in [6] is “inactive”. Besides, the activation in assay [3] is -3.78%. For the same compound, in [4], the call was inactive.

Turning to `Nc1ccc(Cc2ccc(N)c(Cl)c2)cc1Cl`, the Potency entry in [6] and in assay [2] was “inactive” throughout.

Consider `CCCC[N+](=O)[O-]`, for which the outcome in assay [4] was inactive.

`COP(=S)(OC)SCn1nnc2ccccc2c1=O`: the Potency result in [6], in [9] and in assay [2] was “inactive” in each case. Besides, the compound was called inactive in assay [7] and in assay [8]. Also, the activation in assay [3] is -9.55% and -1.17%.
